Assay results reported in PubChem BioAssay (NCI).
Compounds without any hit were thinned out: in the full panel of roughly 83,000, 20% have a hit.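 Interpretation: 100, growth as untreated; towards 0, rising growth inhibition; 0, no net growth; 0 to -100, cell death. Compounds scoring below 10 were considered active.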 Values without a mark were called inactive. Activity calls are given as the source filed them.

Assays:
Experiment in all cases: NCI-60 one-dose screen, 48 h (100 = growth as untreated, 0 = no growth, -100 = all killed)
Conditions in all cases: 10 µM
[1] = test system: NCI-H23 lung
[2] = test system: NCI-H226 lung
[3] = test system: NCI-H322M lung
[4] = test system: HOP-62 NSCLC
[5] = test system: NCI-H460 lung
[6] = test system: NCI-H522 lung
[7] = test system: A549/ATCC NSCLC
[8] = test system: 786-0 renal
[9] = test system: COLO 205 colon
[10] = test system: DU-145 prostate
[11] = test system: K-562 leukemia
[12] = test system: MALME-3M melanoma
[13] = test system: MDA-MB-231 breast
[14] = test system: RXF 393 renal
[15] = test system: SF-268 CNS
[16] = test system: SF-295 CNS
[17] = test system: SF-539 CNS
[18] = test system: UACC-257 melanoma
[19] = test system: M14 melanoma
[20] = test system: HCT-15 colon

N#CCCN1C/C(=C/c2ccccc2)C(=O)/C(=C/c2ccccc2)C1
growth [1]: 78.9%
growth [2]: 69.8%
growth [3]: 86%
growth [4]: 59.5%
growth [5]: 71%
growth [6]: -51.6% (active)
growth [7]: 76.6%
growth [8]: 34.1%
growth [9]: 59.4%
growth [10]: 35.2%
growth [11]: 2.2% (active)
growth [12]: -28.7% (active)
growth [13]: 13.9%
growth [14]: 50.3%
growth [15]: 24.7%
growth [16]: 26.3%
growth [17]: 76.1%
growth [18]: 56.2%
growth [19]: -9.82% (active)
growth [20]: -56.4% (active)

CC(C)C[C@H](NC(=O)[C@H](Cc1cccc2ccccc12)NS(=O)(=O)c1cccc2cccnc12)B(O)O
growth [1]: -52.9% (active)
growth [2]: -66.6% (active)
growth [3]: -9.95% (active)
growth [4]: -72.3% (active)
growth [5]: -53.2% (active)
growth [6]: -56.4% (active)
growth [7]: 5.39% (active)
growth [8]: -19.4% (active)
growth [9]: -36.5% (active)
growth [10]: -20.7% (active)
growth [11]: -17.7% (active)
growth [12]: -76.9% (active)
growth [13]: -4.94% (active)
growth [14]: 15.9%
growth [15]: 0.092% (active)
growth [16]: -70.5% (active)
growth [17]: -34.1% (active)
growth [18]: 15.4%
growth [19]: -47.4% (active)
growth [20]: -65.8% (active)

COC(=O)C(C(C[N+](=O)[O-])c1ccccc1)=P(c1ccccc1)(c1ccccc1)c1ccccc1 (stereo not given)
growth [1]: 92.4%
growth [2]: 96.6%
growth [3]: 94.3%
growth [4]: 96.1%
growth [5]: 101%
growth [6]: 83.3%
growth [7]: 101%
growth [8]: 96.1%
growth [9]: 106%
growth [10]: 89.6%
growth [11]: 53.4%
growth [12]: 96%
growth [13]: 108%
growth [14]: 85.9%
growth [15]: 96.1%
growth [16]: 91.6%
growth [17]: 99.2%
growth [18]: 91.5%
growth [19]: 76.3%
growth [20]: 88.9%

C#Cc1ccc(-n2c(/C=C/c3cc(OC)cc(OC)c3)nc3ncccc3c2=O)cc1
growth [1]: 89%
growth [2]: 65.8%
growth [3]: 72.5%
growth [4]: 48.6%
growth [5]: 94.6%
growth [6]: 7.88% (active)
growth [7]: 68.4%
growth [8]: 81%
growth [9]: 117%
growth [10]: 93.2%
growth [11]: 75.3%
growth [12]: 83.2%
growth [13]: 53.5%
growth [14]: 64.8%
growth [15]: 65.3%
growth [16]: 75.7%
growth [17]: 87.8%
growth [18]: 66.3%
growth [19]: 81.2%
growth [20]: 82.8%

COc1ccc2c(c1)O/C(=C\c1ncc([N+](=O)[O-])n1C)C2=O
growth [1]: -7.25% (active)
growth [2]: -42.3% (active)
growth [3]: 2.34% (active)
growth [4]: -20% (active)
growth [5]: -30.6% (active)
growth [6]: -48.8% (active)
growth [7]: -23.9% (active)
growth [8]: -13.4% (active)
growth [9]: -49.2% (active)
growth [10]: -19.2% (active)
growth [11]: 1.57% (active)
growth [12]: -65.6% (active)
growth [13]: -10.3% (active)
growth [14]: -72% (active)
growth [15]: -17.6% (active)
growth [16]: -34.6% (active)
growth [17]: -60.9% (active)
growth [18]: -57% (active)
growth [19]: -54.6% (active)
growth [20]: 2.5% (active)

CC/C(=C(/c1ccc(OCCN(C)C)cc1)c1ccc(OC(=O)CCCCCCCCC(=O)c2c(C)[nH]c(/C=C3\N=C(c4ccc[nH]4)C=C3OC)c2C)cc1)c1ccccc1
growth [1]: 88%
growth [2]: 52.6%
growth [3]: 77%
growth [4]: 75.9%
growth [5]: 46.9%
growth [6]: 54.5%
growth [7]: 50%
growth [8]: 63.9%
growth [9]: 88%
growth [10]: 67.6%
growth [11]: 33.5%
growth [12]: 68.1%
growth [13]: 11.2%
growth [14]: 69.1%
growth [15]: 71.7%
growth [16]: 89%
growth [17]: 83.4%
growth [18]: 90.5%
growth [19]: 38.6%
growth [20]: 58%

Nc1nc(-c2ccccc2Cl)cc(-c2ccc(Cl)cc2Cl)n1
growth [1]: 75.4%
growth [2]: 87.7%
growth [3]: 89.5%
growth [4]: 76.2%
growth [5]: 49.8%
growth [6]: 68.5%
growth [7]: 52.7%
growth [8]: 90.2%
growth [9]: 64.9%
growth [10]: 91.4%
growth [11]: 27.3%
growth [12]: 86.6%
growth [13]: 65%
growth [14]: 75.8%
growth [15]: 65.9%
growth [16]: 38.7%
growth [17]: 72.2%
growth [18]: 93%
growth [19]: 53.5%
growth [20]: 90.2%

Nc1c(C(=O)Nc2ccccc2)sc2nc3c(cc12)CCCC3
growth [1]: 38%
growth [2]: 52.8%
growth [3]: 56.9%
growth [4]: 49.9%
growth [5]: 10.9%
growth [6]: 29.7%
growth [7]: 21.7%
growth [8]: 57%
growth [9]: 1.79% (active)
growth [10]: 11.1%
growth [11]: 13.6%
growth [12]: 52%
growth [13]: 56%
growth [14]: -24.3% (active)
growth [15]: 54.7%
growth [16]: 5.09% (active)
growth [17]: -3.86% (active)
growth [18]: 59.2%
growth [19]: 22.7%
growth [20]: 24.8%

CC1(C)N=C(N)N=C(N)N1c1ccc(CCc2ccccc2)c(Cl)c1
growth [1]: 21.4%
growth [2]: 32.4%
growth [3]: 28.7%
growth [4]: 26.3%
growth [5]: 10.1%
growth [6]: 1.84% (active)
growth [7]: 10.4%
growth [8]: 20.3%
growth [9]: 16%
growth [10]: 27.1%
growth [11]: 11.2%
growth [12]: 43.3%
growth [13]: 39.7%
growth [14]: 44%
growth [15]: 21.1%
growth [16]: 17.7%
growth [17]: 21.8%
growth [18]: 3.1% (active)
growth [19]: 20.5%
growth [20]: 39.7%

CC(=O)N1C/C(=C/c2ccc(Cl)cc2)C(=O)/C(=C/c2ccc(Cl)cc2)C1
growth [1]: -28% (active)
growth [2]: -39.5% (active)
growth [3]: -9.19% (active)
growth [4]: -29.7% (active)
growth [5]: -14.1% (active)
growth [6]: -66.4% (active)
growth [7]: -24.6% (active)
growth [8]: -59.3% (active)
growth [9]: -48.8% (active)
growth [10]: -30.5% (active)
growth [11]: 2.09% (active)
growth [12]: -56.4% (active)
growth [13]: -23.6% (active)
growth [14]: -92.8% (active)
growth [15]: -26.8% (active)
growth [16]: -30.1% (active)
growth [17]: -39.4% (active)
growth [18]: -32.2% (active)
growth [19]: -51.1% (active)
growth [20]: -5.84% (active)

CC(C)(C)c1cc(Br)cc(C(C)(C)C)c1O
growth [1]: 107%
growth [2]: 97.5%
growth [3]: 96.7%
growth [4]: 120%
growth [5]: 117%
growth [6]: 115%
growth [7]: 91.1%
growth [8]: 103%
growth [9]: 113%
growth [10]: 113%
growth [11]: 101%
growth [12]: 103%
growth [13]: 116%
growth [14]: 101%
growth [15]: 113%
growth [16]: 97.8%
growth [17]: 104%
growth [18]: 104%
growth [19]: 115%
growth [20]: 105%

Nc1nc(Nc2ccccc2)n[nH]1
growth [1]: 94.7%
growth [2]: 96.8%
growth [3]: 108%
growth [4]: 92.3%
growth [5]: 108%
growth [6]: 17.7%
growth [7]: 34.8%
growth [8]: 101%
growth [9]: 114%
growth [10]: 117%
growth [11]: 98.6%
growth [12]: 98.5%
growth [13]: 105%
growth [14]: 104%
growth [15]: 112%
growth [16]: 98.1%
growth [17]: 94.2%
growth [18]: -7.13% (active)
growth [19]: 96.5%
growth [20]: 93.8%

O=C(CCCCCCC(=O)Nc1cccnc1)NO
growth [1]: 57.9%
growth [2]: 86.5%
growth [3]: 27.7%
growth [4]: 39.5%
growth [5]: 39.9%
growth [6]: -12.8% (active)
growth [7]: 66.2%
growth [8]: 70.4%
growth [9]: 113%
growth [10]: 40.1%
growth [11]: 5.89% (active)
growth [12]: -23.1% (active)
growth [13]: 66.4%
growth [14]: 17.6%
growth [15]: 41.5%
growth [16]: 73.6%
growth [17]: 50%
growth [18]: 78.4%
growth [19]: 29.6%
growth [20]: 93.1%

CCOC1(OCC)OC(c2ccccc2)=C(C#N)C(/C=C\c2ccccc2)C1(OCC)OCC (stereo not given)
growth [1]: 82.4%
growth [2]: 81.2%
growth [3]: 84.3%
growth [4]: 91.5%
growth [5]: 81.8%
growth [6]: 82.3%
growth [7]: 82.5%
growth [8]: 87.4%
growth [9]: 88.9%
growth [10]: 89.7%
growth [11]: 73.3%
growth [12]: 73.7%
growth [13]: 85.1%
growth [14]: 60.1%
growth [15]: 79.8%
growth [16]: 94.1%
growth [17]: 100%
growth [18]: 81%
growth [19]: 78%
growth [20]: 81.7%
